# Source: PubChem BioAssay AID687014 (The Scripps Research Institute Molecular Screening Center, 2013)
# Hit rate of the full screen: of about 370,000 compounds, about 6,800 (1.8%) were called active.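 Rule for the calls: active = activation above a cutoff set at the mean of all screened compounds plus 3 SD (cut at about 10% in these data); inactive = the rest.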 For the sample, actives were picked, then their nearest neighbours and some compounds at random.
# Tested on: Nuclear hormone receptor DAF-12 (Heterodera glycines), GAL4 fusion
# Assay: H. glycines DAF-12 receptor agonists, primary screen, cell-based, luminescence, HEK293, GAL4 fusion, UAS-luciferase (AID 687014);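 note: 0% = DMSO wells and 100% = sodium butyrate wells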
# Settings: HEK293 GAL4-hgDAF12 UAS-luciferase reporter, agonist luminescence; at 6.8 µM; hits give high values; normalized to butyrate control
row,Compound,activation
1,CC1(c2nnc(-c3ccncc3)o2)CC(c2cccnc2)=NO1 (stereo not given),3.68% (inactive)
2,O=C(OCc1ccc(-c2ccccc2)cc1)c1cccc(O)c1,7.53% (inactive)
3,O=C(COc1cccc(Cl)c1)NCc1ccccc1,10.5% (active)
4,COCCNC(=O)c1ccc2nc(Cc3ccc(OC)c(OC)c3)oc2c1,4.83% (inactive)
5,CCCCn1c(N)c(N(CC(C)C)C(=O)CSc2ccc([N+](=O)[O-])cc2)c(=O)[nH]c1=O,2.08% (inactive)
6,CN(C)c1ccc(NC(=O)NC2CCCCN(Cc3ccc(Cl)cc3)C2=O)cc1 (stereo not given),-1.5% (inactive)
7,C#CCN([C@@H](C)C(=O)OCC)S(=O)(=O)c1ccc(Br)cc1F,3.49% (inactive)
8,CN(C)c1ccnc2sc(C(=O)c3ccccc3)c(N)c12,21.3% (active)
9,COC(=O)C1CN(CCc2ccccc2)CCS(=O)(=O)N1Cc1ccc(F)cc1 (stereo not given),2.5% (inactive)
10,COC(=O)[C@]12C[C@H](CC(=O)NCc3ccc(OC)c(OC)c3)C(=O)N(Cc3ccccc3)C1=C[C@H](C(C)C)O[C@@H]2C1CC1,-0.64% (inactive)
11,c1ccc(-c2c[nH]c(-c3ccccc3)c2)cc1,11.8% (active)
12,Nn1c(SCC(=O)Nc2ccc(S(N)(=O)=O)cc2)nnc1-c1n[nH]c2c1CCC2,0.61% (inactive)
13,CC(Sc1nnc(Cc2ccc([N+](=O)[O-])cc2)o1)C(N)=O (stereo not given),-0.65% (inactive)
14,COC(=O)[C@H](C(C)C)N(CCCc1cn(Cc2ccccc2)nn1)S(=O)(=O)c1ccc(F)cc1Br,-3.54% (inactive)
15,COc1cccc(Cn2cc(COC(=O)Nc3ccc(F)cc3)nn2)c1,-2.67% (inactive)
16,Cc1cc(C)c(C#N)c(SCC(=O)NN2CC(=O)N(c3ccccc3F)CC2=O)n1,-2.6% (inactive)
17,Cc1cc(NC(=O)CSc2nnnn2-c2ccc(F)cc2)no1,1.39% (inactive)
18,O=C1C(=O)N(Cc2ccc(-c3ccsc3)cc2)c2ccc(OC(F)(F)F)cc21,-4.58% (inactive)
19,C=CCN1C(C(=O)OC)CN(Cc2cn(Cc3ccccc3)nn2)CCS1(=O)=O (stereo not given),0.93% (inactive)
20,CC(CO)N1CCS(=O)(=O)CC1 (stereo not given),0.38% (inactive)
21,O=Cc1cn(CCOc2ccc(F)cc2)c2ccccc12,-2.45% (inactive)
22,Cc1ccc(NC(=O)c2oc3ccccc3c2C)c([N+](=O)[O-])c1,0.32% (inactive)
23,COC(=O)C1=C(C)N(Cc2ccc(F)cc2)C(=S)NC1c1cccc(Cl)c1 (stereo not given),-2.2% (inactive)

row,Compound,activation
1,COc1cc(N/C=C2\CC(=O)NC(C)=C2C#N)cc(OC)c1OC,-2.99% (inactive)
2,C=CCNc1nc(Nc2ccc(Cl)cc2)nc(OC)n1,2.81% (inactive)
3,Cc1ccsc1C(=O)NC1CCCCC1C (stereo not given),-0.72% (inactive)
4,O=C(Nc1cccc(C(=O)O)c1)/C(=C\c1ccccc1)NC(=O)c1ccc(Br)o1,1.1% (inactive)
5,O=C(COc1cccc(F)c1)Oc1ccc(C(=O)c2ccccc2)cc1,3.93% (inactive)
6,CC[C@@H](CCC(=O)N(c1ccccc1)c1ccccc1)C1CC1,0.58% (inactive)
7,O=C(OCCN1CCOCC1)C1(c2ccccc2)CCCCC1,-2.44% (inactive)
8,O=C(NC(=S)NC1CCCCC1)c1ccc(Cl)cc1,14.2% (active)
9,Nc1ncnc2c1ncn2C1OC(CO)CC1O (stereo not given),-1.31% (inactive)
10,O=c1[nH]c(CCl)nc2cc(-c3ccc(Cl)cc3)sc12,12.9% (active)
11,CCNC(=O)C1(C)CCN(C(=O)c2ccccc2)C1 (stereo not given),2.75% (inactive)
12,COc1ccc(NC(=O)Nc2ccc3nsnc3c2)cc1,15.7% (active)
13,Cn1c(CNc2nc(-c3ccccc3)cs2)nnc1SCC(=O)c1ccccc1,-0.81% (inactive)
14,Cc1ccc(-n2c(SCC(=O)Nc3cccc4ccccc34)nnc2-c2ccco2)cc1,-1.7% (inactive)
15,COC(=O)C1CN(Cc2ccc(F)cc2)CCS(=O)(=O)N1Cc1ccc(Cl)cc1 (stereo not given),-1.05% (inactive)
16,O=c1c(-c2ccccc2)coc2cc(O)ccc12,11.4% (active)
17,Cc1c(C(C)c2ccccc2O)[nH]c2ccccc12 (stereo not given),2.99% (inactive)
18,COc1cccc(CNC(=O)[C@H]2CCCN2C(=O)[C@H]2CCCN2C(=O)c2cc(F)cc(F)c2)c1,0.08% (inactive)
19,CC(=O)N1CCc2cc(S(=O)(=O)NCCC(=O)N3CCCC3)ccc21,0.07% (inactive)
20,O=C(NCCS(=O)(=O)c1ccc(Br)cc1)c1ccccc1Cl,2.39% (inactive)
21,Nc1ccn([C@@H]2O[C@H](C(=O)N[C@H]3CCCCNC3=O)[C@@H](O)[C@H]2O)c(=O)n1,0.25% (inactive)
22,Cc1ccc(NN=C2C(=O)OC(C)(C)OC2=O)c(C)c1,11.5% (active)
23,O=S1(=O)c2c(cccc2N2CCCC2)O[C@H](COCc2ccccc2)CN1C1CC1,-1.8% (inactive)

row,Compound,activation
1,O=C(CNC(=O)c1ccccc1)OC(C(=O)Nc1cc([N+](=O)[O-])ccc1F)c1ccccc1 (stereo not given),6.44% (inactive)
2,COc1ccc(CN(CCN2CCOCC2)C(=O)c2ccc(C)cc2)cc1OC,2.69% (inactive)
3,Cc1ccc(N/C=C/C(=O)c2ccccc2)cc1C,19.8% (active)
4,Cc1csc(SCC(=O)Nc2ccc(C)c(S(=O)(=O)N(C)C)c2)n1,0.79% (inactive)
5,CCOC(=O)c1cc(S(=O)(=O)NCCc2ccc(OC)c(OC)c2)cn1C,0.63% (inactive)
6,CCN(C(=O)CSc1ncnc2c1cnn2-c1ccccc1)C1CCS(=O)(=O)C1 (stereo not given),1.12% (inactive)
7,Cc1ccc(NC(=O)c2csc3c2CCCC3)cc1,23% (active)
8,O=C(NC1CCC1)c1ccc(C#Cc2cccc(F)c2)c[n+]1[O-],4.83% (inactive)
9,Cc1c(C(=O)Nc2ccccn2)oc2ccc(Br)cc12,11.2% (active)
10,COc1ccc(CN2C/C(=C/c3ccccc3)N3C(=O)C[C@@H](c4ccccc4)N=C23)c(OC)c1,1.14% (inactive)
11,CC(=O)C1=C(C)N(Cc2ccccc2)C(=S)NC1c1cccc(Br)c1 (stereo not given),-0.58% (inactive)
12,COc1ccc(Nc2ncc(F)c(N3CCOCC3)n2)cc1,18.6% (active)
13,CCOC(=O)N1CCN(c2cc(C)c([N+](=O)[O-])cc2F)CC1,4.66% (inactive)
14,CC(C)C[C@H](NC(=O)C1CC(=O)N(c2ccc3c(c2)OCCO3)C1)C(=O)NC1CCCC1 (stereo not given in full),-2.12% (inactive)
15,O=C(NC(=S)Nc1cccc2c(O)cccc12)c1cccc(Br)c1,0.96% (inactive)
16,COc1ccc(-n2c(SCC(=O)NC3CCCC3)nnc2-c2ccncc2)cc1,-0.49% (inactive)
17,Cc1cccc(N2O[C@H]3C=CC2CCCC3)n1,-0.73% (inactive)
18,CCCc1ccc(OCc2ccc(C(=O)N/N=C/c3cccc([N+](=O)[O-])c3)o2)c(OC)c1,0.57% (inactive)
19,O=C1c2ccccc2C(c2nc3ccccc3[nH]2)N1c1ccccc1 (stereo not given),5.38% (inactive)
20,Cc1ccc(/C=N/NC(=O)c2sccc2OCc2ccc(F)cc2)cc1,3.63% (inactive)
21,O=C(N/N=C/c1cccc2cccnc12)[C@H]1C[C@@H]1c1ccccc1,-1.03% (inactive)
22,CC(C)(C)OC(=O)N(Cc1ccccc1)Cc1ccc(OCc2cccc(NC(=O)c3ccccc3)c2)cc1,3.23% (inactive)
23,O=C(Nc1ncccc1O)c1ccc(S(=O)(=O)N2CCCCCC2)cc1,10.7% (active)

row,Compound,activation
1,FC(F)(F)Oc1ccc(-c2cn3cccnc3n2)cc1,9.13% (inactive)
2,Cc1ccc(C)c(NC(=O)CCS(=O)(=O)c2ccccc2)c1,-2.63% (inactive)
3,CCCc1cc(C(=O)Nc2ccc(Cl)cn2)cs1,12.9% (active)
4,COc1ccc(CC(=O)Nc2cc(S(=O)(=O)N3CCCCC3)ccc2N2CCN(C)CC2)cc1,-1.77% (inactive)
5,O=c1[nH]c(-c2ccccc2)cn1C1CCN(Cc2ccc(-c3nc4ccc(F)cc4nc3-c3ccccc3)cc2)CC1,2.08% (inactive)
6,COC(=O)[C@]12C[C@H](CC(=O)NCCc3ccccc3OC)C(=O)N(Cc3ccccc3)C1=C[C@H](C(C)C)O[C@@H]2C1CC1,-1.92% (inactive)
7,O=S(=O)(c1ccc(SCc2ccccc2)nc1)N1CCCCCC1,3.56% (inactive)
8,O=C(NCc1ccccc1)[C@@H]1CCCN1C(=O)[C@H]1CCCN1C(=O)c1cccc(Cl)c1,2.12% (inactive)
9,CN(C)c1ccc(/C=C2\NC(=S)N(Cc3ccccc3)C2=O)cc1,2.67% (inactive)
10,COc1ccc(NC(=O)CN(Cc2ccccc2)S(C)(=O)=O)cc1OC,0.79% (inactive)
11,COc1ccc(OCc2cc(C(=O)NCC3(C)COC3)no2)c(Cl)c1,0.38% (inactive)
12,Cc1cccc(N2CCN(C(=O)c3cccc(N4C(=O)C5C6C=CC(C6)C5C4=O)c3)CC2)c1C (stereo not given),-1.08% (inactive)
13,O=[N+]([O-])c1ccc2oc(-c3cccc(O)c3)nc2c1,19.1% (active)
14,COC(=O)[C@H](C(C)C)N1CCc2nnn(Cc3ccc(C)cc3)c2-c2ccccc2S1(=O)=O,1.86% (inactive)
15,Cc1sc(NC(=O)c2ccc3ncsc3c2)c(C(N)=O)c1C,8.75% (inactive)
16,CN(C)Cc1cn(-c2ccc(-c3noc4c3C(=O)N(CC(=O)N3CCOCC3)CC4)cc2)nn1,-1.17% (inactive)
17,CC(=O)Nc1ccc(S(=O)(=O)NC2Cc3ccccc3C2)cc1,-1.12% (inactive)
18,Cc1ccc(-c2nc3ccccc3[nH]2)cc1N,12.8% (active)
19,CC(C)c1ccc(C(=O)NCCCc2ccccc2)cc1,9.47% (inactive)
20,COC(=O)C1CN(CC(C)C)CCS(=O)(=O)N1Cc1ccc(C)cc1 (stereo not given),-0.71% (inactive)
21,O=C(CSc1nnc(COc2ccccc2)n1-c1ccc(Cl)cc1)Nc1ccc2c(c1)OCO2,-1.26% (inactive)
